From the supplement of paper PMC10338343
± gives the standard deviation.

Each sequence was assayed on EfPiwi piRISC loaded with L1MC piRNA (26 nt) (assay: pre-steady-state target cleavage rate (min^-1); auxiliary factor: 500 nM Ephydatia muelleri Gtsf1; guide: L1MC piRNA 5'p-UAACUAAAUACUAUGCAAGCUGUAGG; MIWI and MILI are mouse PIWI proteins and EfPiwi is from a freshwater sponge; tags in brackets are library labels; higher = faster piRNA-guided slicing of the target).
Summary of the method: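 Reactions were run for 0–8 or 0–960 min at 33 °C in HEPES–potassium acetate buffer, combining 1 nM active affinity-purified piRISC with one synthetic guide, […] transcribed, DNA-blocked target RNA library and, in some cases, 500 nM GTSF1 partner protein. Sequencing of uncleaved targets followed, with normalisation to depth and to weakly complementary targets. Three trials were pooled, k3 was capped at 0.0001 min^-1, and the pre-steady-state cleavage rate was taken from a burst-and-steady-state fit.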

Q: With UCCUCGUACAGCUUGCAUAGUAUUUAGAUA as the sequence, how does the “pre-steady-state target cleavage rate” value read?
A: 0.00437 ± 0.0019

Q: With UCCUCCUACUCCUUGCAUAGUAUUUAGAAA as the sequence, how does the “pre-steady-state target cleavage rate” value read?
A: 0.00457 ± 0.0022

Q: Which “pre-steady-state target cleavage rate” value does the source give for UCCUGCUACAGCUUGCAUAGUAUUGAGUUA here?
A: 0.00424 ± 0.0019

Q: With UCCUCCUAGAGCUUCCAUAGUAUUUAGUUA as the sequence, how does the “pre-steady-state target cleavage rate” value read?
A: 0.00302 ± 0.0014

Q: Which “pre-steady-state target cleavage rate” value does the source give for UCCUGGAUGACGAUGCAUAGUAUUUAGUUA here?
A: 0.00546 ± 0.0027

Q: UCCUGGUACAGCUUGCAUAGAAUUUAGUUA was tested. Which “pre-steady-state target cleavage rate” value did it give?
A: 0.00314 ± 0.0023

Q: Which “pre-steady-state target cleavage rate” value does the source give for UCCUCCUACAGCAUGCAUAGUAUUUAGAAA here?
A: 0.00473 ± 0.002

Q: For UCCUGCUACAGCUUGCAUAGUAUAUAGUAA, which “pre-steady-state target cleavage rate” value is on record?
A: 0.00354 ± 0.0018

Q: Which “pre-steady-state target cleavage rate” value does the source give for UCCUGGAUGAGCUUGCUUAGUAUUUAGAUA here?
A: 0.00382 ± 0.0029

Q: With UCCUGGAACAGCUUGCAUAGUUAUUAGUAA as the sequence, how does the “pre-steady-state target cleavage rate” value read?
A: 0.00454 ± 0.0037

Q: For UCCUGCUAGAGCUUGCAUAGUAUUUAGAUA, which “pre-steady-state target cleavage rate” value is on record?
A: 0.00536 ± 0.0018

Q: UCCUCGAACAGCUUGCAUAGUAUUUUCAAA was tested. Which “pre-steady-state target cleavage rate” value did it give?
A: 0.00321 ± 0.0022

Q: For UCCUCGAACAGCUUGCAUAGUAUUUAGAAA, which “pre-steady-state target cleavage rate” value is on record?
A: 0.00534 ± 0.0018

Q: For UCCUGGUACUGCUUGCAUAGUAUAUAGUUA, which “pre-steady-state target cleavage rate” value is on record?
A: 0.01 ± 0.0048

Q: For UCCUGCUACAGCUUGCAUACUAUUAAGUUA, which “pre-steady-state target cleavage rate” value is on record?
A: 0.00453 ± 0.0019

Q: Which “pre-steady-state target cleavage rate” value does the source give for UCCUGGAACAGCUUGCAUAGUAUAUAGAAA here?
A: 0.00685 ± 0.0044

Q: Which “pre-steady-state target cleavage rate” value does the source give for UCCUGGAUCAGCUUGCAUACUAUUAAGUUA here?
A: 0.00253 ± 0.0023

Q: How did the “pre-steady-state target cleavage rate” value turn out when UCCUCCUACACCUUGCAUAGUAUUUUGUUA was run?
A: 0.00451 ± 0.0027

Q: For UCCUGGAACAGCUUGCAUAGUAUUCUAGUUA, which “pre-steady-state target cleavage rate” value is on record?
A: 0.00277 ± 0.0018

Q: How did the “pre-steady-state target cleavage rate” value turn out when UCCUGGUACAGCUUGCUUAGUAUUUAGAAA was run?
A: 0.00224 ± 0.002

Q: How did the “pre-steady-state target cleavage rate” value turn out when UCCUGCAACAGCUUGCAUAGUAUUUACAAA was run?
A: 0.00305 ± 0.0022

Q: With UCCUCCUACAGCUUGCAUAGUAUUGAGUUA as the sequence, how does the “pre-steady-state target cleavage rate” value read?
A: 0.00534 ± 0.002

Q: For UCCUGGAUGAGCUUGCAUAGUAUUUACAAA, which “pre-steady-state target cleavage rate” value is on record?
A: 0.00416 ± 0.0028

Q: UCCUGCUACAGCUUGCAUAGUAUUAUCUUA was tested. Which “pre-steady-state target cleavage rate” value did it give?
A: 0.00653 ± 0.0042

Q: With UCCUGGAACUGCUUGCAUAGUAUUUAGAUA as the sequence, how does the “pre-steady-state target cleavage rate” value read?
A: 0.00297 ± 0.002

Q: How did the “pre-steady-state target cleavage rate” value turn out when UCCUGGAUCAGCUUGCAUUGUAUUUAGAUA was run?
A: 0.00276 ± 0.0021

Q: For UCCUGGAACAGCUUGCAUAGUAUUUAGAUA, which “pre-steady-state target cleavage rate” value is on record?
A: 0.00437 ± 0.0016

Q: With UCCUCCUACAGCUUGCAAAGUAUUUUCAAA as the sequence, how does the “pre-steady-state target cleavage rate” value read?
A: 0.00286 ± 0.0028

Q: For UCCUGGAUGAGCUUGCAUUGUAUUUAGAAA, which “pre-steady-state target cleavage rate” value is on record?
A: 0.00384 ± 0.0021

Q: UCCUGGUACAGCUUGCAUACUAUUUAGAAA was tested. Which “pre-steady-state target cleavage rate” value did it give?
A: 0.00236 ± 0.0018

Q: Which “pre-steady-state target cleavage rate” value does the source give for UCCUGGAACUCCUUGCAUAGUAUUUAGAAA here?
A: 0.00313 ± 0.0019

Q: With UCCUCCUACACCUUGCAUAGAAUUUAGUUA as the sequence, how does the “pre-steady-state target cleavage rate” value read?
A: 0.0018 ± 0.0016

Q: Which “pre-steady-state target cleavage rate” value does the source give for UCCUGGUACUGCUUGCAUAGUAUUUAGUAA here?
A: 0.00428 ± 0.0018

Q: For UCCUCCAUCAGCUUGCAUAGUAUUUACAAA, which “pre-steady-state target cleavage rate” value is on record?
A: 0.00282 ± 0.0024

Q: Which “pre-steady-state target cleavage rate” value does the source give for UCCUGCUACAGCUUGCAUACUAUUUAGAAA here?
A: 0.00298 ± 0.0021

Q: Which “pre-steady-state target cleavage rate” value does the source give for UCCUCCAACAGCUUGCAUAGUAUUUAGAAA here?
A: 0.00461 ± 0.0019

Q: UCCUGGAAGAGCUUGCAUAGAAUUUAGUUA was tested. Which “pre-steady-state target cleavage rate” value did it give?
A: 0.00403 ± 0.0018

Q: How did the “pre-steady-state target cleavage rate” value turn out when UCCUGGUACAGCUUGCUAUAGUAUUUAGUUA was run?
A: 0.00339 ± 0.0031

Q: “UCCUGGAUGUCGAACCAUAGUAUUUACAAA [g5:g15:cont:t1A]” was tested. Which “pre-steady-state target cleavage rate” value did it give?
A: < 0.0001

Q: UCCUGGUACAGCUUGCAUUGUAAUUAGUUA was tested. Which “pre-steady-state target cleavage rate” value did it give?
A: 0.00313 ± 0.0023
